# According to the supplement of paper PMC10037445:
# In all, about 2,900 compounds were measured (“NF-kB SEAP reporter activity, fold change vs agonist alone”: median about 0.99, highest 2% from about 2.6 on). The sample as a whole holds a higher share of the highest values than the screen did.
# What was measured:
# RAW-Dual [1] = assay: NF-kB SEAP reporter activity, fold change vs agonist alone; cytotoxicity flag (confluency mask): not cytotoxic; higher = enhanced NF-kB activity
# In short: (§1)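 After 50 nL of library stock was delivered by pin tool to RAW-Dual macrophages (50,000 cells/well, DMEM, 384-well plates), a PRR agonist was added 1 h later and the plates were kept at 37 °C, 5% CO2. Twenty hours later, IRF was read from supernatant by QuantiLuc luminescence and NF-κB by QuantiBlue absorbance at 620 nm. Reporter activity is stated as fold change over agonist-alone wells. Wells with IncuCyte confluency under 70% of agonist controls in both mask sets were counted as cytotoxic.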
# RAW-Dual [2] = assay: NF-kB SEAP reporter activity, fold change vs agonist alone; higher = enhanced NF-kB activity
# In short: as §1
# RAW-Dual [3] = assay: NF-kB SEAP reporter activity, fold change vs agonist alone; cytotoxicity flag (confluency mask): cytotoxic (confluency <70% of control); higher = enhanced NF-kB activity
# In short: as §1
# [4] = agonist: ODN 1826 (TLR9) 0.5 ug/mL
# [5] = agonist: Pam2CSK4 (TLR2/6) 0.1 ug/mL
# [6] = agonist: Pam3CSK4 (TLR2/1) 0.1 ug/mL
# [7] = library stock concentration (final ~1000-fold dilution): 10 mM, cytotoxicity flag (confluency mask): cytotoxic (confluency <70% of control), agonist: Imiquimod (TLR7) […]
# [8] = library stock concentration (final ~1000-fold dilution): 10 mM, cytotoxicity flag (confluency mask): cytotoxic (confluency <70% of control), agonist: MPLA (TLR4) […]
# [9] = library stock concentration (final ~1000-fold dilution): 2 mM, cytotoxicity flag (confluency mask): not cytotoxic, agonist: Imiquimod (TLR7) […]
# [10] = library stock concentration (final ~1000-fold dilution): 2 mM, cytotoxicity flag (confluency mask): not cytotoxic, agonist: MPLA (TLR4) […]
# [11] = library stock concentration (final ~1000-fold dilution): 10 mM, cytotoxicity flag (confluency mask): not cytotoxic, agonist: Imiquimod (TLR7) […]
# [12] = library stock concentration (final ~1000-fold dilution): 10 mM, cytotoxicity flag (confluency mask): not cytotoxic, agonist: MPLA (TLR4) […]
structure (smiles),measurement,setting,value
Cc1ccccc1C(OCCN(C)C)c1ccccc1.Cl (stereo not given) (library stock concentration (final ~1000-fold dilution): 10 mM),NF-kB SEAP reporter activity,RAW-Dual [1]; agonist: LPS (TLR4) 0.1 ug/mL,1.29
same,NF-kB SEAP reporter activity,RAW-Dual [1]; [4],0.935
same,NF-kB SEAP reporter activity,RAW-Dual [1]; [5],0.934
same,NF-kB SEAP reporter activity,RAW-Dual [1]; [6],0.932
CCN(CC)CCCCNc1ncc2cc(-c3cc(OC)cc(OC)c3)c(NC(=O)NC(C)(C)C)nc2n1,NF-kB SEAP reporter activity,RAW-Dual [2]; [7],2.8
same,NF-kB SEAP reporter activity,RAW-Dual [2]; [8],2.71
CCN(CC)CCCCNc1ncc2cc(-c3cc(OC)cc(OC)c3)c(NC(=O)NC(C)(C)C)nc2n1 (library stock concentration (final ~1000-fold dilution): 10 mM),NF-kB SEAP reporter activity,RAW-Dual [3]; agonist: LPS (TLR4) 0.1 ug/mL,0.324
same,NF-kB SEAP reporter activity,RAW-Dual [3]; [4],0.891
same,NF-kB SEAP reporter activity,RAW-Dual [3]; [5],1.72
same,NF-kB SEAP reporter activity,RAW-Dual [3]; [6],1.56
CNc1ncc2cc(-c3cc(NC(=O)NCCC(C)(C)C)c(F)cc3C)c(C)nc2n1,NF-kB SEAP reporter activity,RAW-Dual [2]; [9],0.497
same,NF-kB SEAP reporter activity,RAW-Dual [2]; [10],0.918
COc1cc(OC)cc(-c2cc3cnc(N)nc3nc2NC(=O)NC(C)(C)C)c1 (library stock concentration (final ~1000-fold dilution): 10 mM),NF-kB SEAP reporter activity,RAW-Dual [1]; agonist: LPS (TLR4) 0.1 ug/mL,5.36
same,NF-kB SEAP reporter activity,RAW-Dual [1]; [4],1.02
same,NF-kB SEAP reporter activity,RAW-Dual [1]; [5],0.578
same,NF-kB SEAP reporter activity,RAW-Dual [1]; [6],0.747
COc1cc(OC)cc(-c2cc3cnc(N)nc3nc2NC(=O)NC(C)(C)C)c1,NF-kB SEAP reporter activity,RAW-Dual [2]; [11],0.989
same,NF-kB SEAP reporter activity,RAW-Dual [2]; [12],1.1
CNc1ncc2cc(-c3cc(NC(=O)NCCC(C)(C)C)c(F)cc3C)c(C)nc2n1 (library stock concentration (final ~1000-fold dilution): 2 mM),NF-kB SEAP reporter activity,RAW-Dual [1]; agonist: LPS (TLR4) 0.1 ug/mL,1.42
same,NF-kB SEAP reporter activity,RAW-Dual [1]; [4],0.533
same,NF-kB SEAP reporter activity,RAW-Dual [1]; [5],0.218
same,NF-kB SEAP reporter activity,RAW-Dual [1]; [6],0.28
O=C(c1cccc(Br)c1)N1CCC(N2CCCC2)CC1 (library stock concentration (final ~1000-fold dilution): 10 mM),NF-kB SEAP reporter activity,RAW-Dual [1]; agonist: LPS (TLR4) 0.1 ug/mL,1.39
same,NF-kB SEAP reporter activity,RAW-Dual [1]; [4],0.951
same,NF-kB SEAP reporter activity,RAW-Dual [1]; [5],1.16
same,NF-kB SEAP reporter activity,RAW-Dual [1]; [6],0.966
O=C(c1cccc(Br)c1)N1CCC(N2CCCC2)CC1,NF-kB SEAP reporter activity,RAW-Dual [2]; [12],1.09
O=C(NC1(c2ccccc2)CC1)c1c(CN2CCC(N3CCCCC3)CC2)c(-c2cccc(C(F)(F)F)c2)nc2cc(Br)ccc12 (library stock concentration (final ~1000-fold dilution): 10 mM),NF-kB SEAP reporter activity,RAW-Dual [3]; agonist: LPS (TLR4) 0.1 ug/mL,2.58
same,NF-kB SEAP reporter activity,RAW-Dual [3]; [4],0.897
same,NF-kB SEAP reporter activity,RAW-Dual [3]; [5],0.896
same,NF-kB SEAP reporter activity,RAW-Dual [3]; [6],1.27
O=C(NC1(c2ccccc2)CC1)c1c(CN2CCC(N3CCCCC3)CC2)c(-c2cccc(C(F)(F)F)c2)nc2cc(Br)ccc12,NF-kB SEAP reporter activity,RAW-Dual [2]; [7],0.916
same,NF-kB SEAP reporter activity,RAW-Dual [2]; [8],1.03
CN1C(=O)C(NC(=O)c2n[nH]c(Cc3ccccc3)n2)COc2ccccc21 (stereo not given) (library stock concentration (final ~1000-fold dilution): 10 mM),NF-kB SEAP reporter activity,RAW-Dual [1]; agonist: LPS (TLR4) 0.1 ug/mL,1.01
same,NF-kB SEAP reporter activity,RAW-Dual [1]; [4],1.59
same,NF-kB SEAP reporter activity,RAW-Dual [1]; [5],1.01
same,NF-kB SEAP reporter activity,RAW-Dual [1]; [6],1.15
CN1C(=O)C(NC(=O)c2n[nH]c(Cc3ccccc3)n2)COc2ccccc21 (stereo not given),NF-kB SEAP reporter activity,RAW-Dual [2]; [11],1.3
same,NF-kB SEAP reporter activity,RAW-Dual [2]; [12],0.971
CN(C/C=C/C#CC(C)(C)C)Cc1cccc2ccccc12,NF-kB SEAP reporter activity,RAW-Dual [2]; [11],1.6
same,NF-kB SEAP reporter activity,RAW-Dual [2]; [12],2.02
CN(C/C=C/C#CC(C)(C)C)Cc1cccc2ccccc12 (library stock concentration (final ~1000-fold dilution): 10 mM),NF-kB SEAP reporter activity,RAW-Dual [1]; agonist: LPS (TLR4) 0.1 ug/mL,4.26
same,NF-kB SEAP reporter activity,RAW-Dual [1]; [4],0.849
same,NF-kB SEAP reporter activity,RAW-Dual [1]; [5],0.95
same,NF-kB SEAP reporter activity,RAW-Dual [1]; [6],1.44
CN(C/C=C/C#CC(C)(C)C)Cc1cccc2ccccc12.Cl (library stock concentration (final ~1000-fold dilution): 10 mM),NF-kB SEAP reporter activity,RAW-Dual [1]; agonist: LPS (TLR4) 0.1 ug/mL,3.51
same,NF-kB SEAP reporter activity,RAW-Dual [1]; [4],0.849
same,NF-kB SEAP reporter activity,RAW-Dual [1]; [5],0.948
same,NF-kB SEAP reporter activity,RAW-Dual [1]; [6],1.3
CN(C/C=C/C#CC(C)(C)C)Cc1cccc2ccccc12.Cl,NF-kB SEAP reporter activity,RAW-Dual [2]; [11],1.56
same,NF-kB SEAP reporter activity,RAW-Dual [2]; [12],2.08
COc1cc2c(cc1OC)CN(C(=O)/C=C/c1c(-c3ccccc3)n(C)c3ncccc13)CC2.Cl,NF-kB SEAP reporter activity,RAW-Dual [2]; [11],1
same,NF-kB SEAP reporter activity,RAW-Dual [2]; [12],1.02
COc1cc2c(cc1OC)CN(C(=O)/C=C/c1c(-c3ccccc3)n(C)c3ncccc13)CC2.Cl (library stock concentration (final ~1000-fold dilution): 10 mM),NF-kB SEAP reporter activity,RAW-Dual [1]; agonist: LPS (TLR4) 0.1 ug/mL,1.15
same,NF-kB SEAP reporter activity,RAW-Dual [1]; [4],1.14
same,NF-kB SEAP reporter activity,RAW-Dual [1]; [5],1.15
same,NF-kB SEAP reporter activity,RAW-Dual [1]; [6],1.18
CNC1CN(c2ccc3c(=O)c(C(=O)O)cn(-c4nccs4)c3n2)CC1OC.Cl (stereo not given),NF-kB SEAP reporter activity,RAW-Dual [2]; [9],1.12
same,NF-kB SEAP reporter activity,RAW-Dual [2]; [10],0.968
CNC1CN(c2ccc3c(=O)c(C(=O)O)cn(-c4nccs4)c3n2)CC1OC.Cl (stereo not given) (library stock concentration (final ~1000-fold dilution): 2 mM),NF-kB SEAP reporter activity,RAW-Dual [1]; agonist: LPS (TLR4) 0.1 ug/mL,1.11
same,NF-kB SEAP reporter activity,RAW-Dual [1]; [4],1.56
same,NF-kB SEAP reporter activity,RAW-Dual [1]; [5],1.32
same,NF-kB SEAP reporter activity,RAW-Dual [1]; [6],1.18
Br.CN(C)CCCC1(c2ccc(F)cc2)OCc2cc(C#N)ccc21 (stereo not given) (library stock concentration (final ~1000-fold dilution): 10 mM),NF-kB SEAP reporter activity,RAW-Dual [1]; agonist: LPS (TLR4) 0.1 ug/mL,1.15
same,NF-kB SEAP reporter activity,RAW-Dual [1]; [4],0.889
same,NF-kB SEAP reporter activity,RAW-Dual [1]; [5],0.786
same,NF-kB SEAP reporter activity,RAW-Dual [1]; [6],0.857
Br.CN(C)CCCC1(c2ccc(F)cc2)OCc2cc(C#N)ccc21 (stereo not given),NF-kB SEAP reporter activity,RAW-Dual [2]; [12],1.01
CCOc1cc(C(CS(C)(=O)=O)N2C(=O)c3cccc(NC(C)=O)c3C2=O)ccc1OC (stereo not given) (library stock concentration (final ~1000-fold dilution): 10 mM),NF-kB SEAP reporter activity,RAW-Dual [1]; agonist: LPS (TLR4) 0.1 ug/mL,1.59
same,NF-kB SEAP reporter activity,RAW-Dual [1]; [4],1.87
same,NF-kB SEAP reporter activity,RAW-Dual [1]; [5],1.47
same,NF-kB SEAP reporter activity,RAW-Dual [1]; [6],1.72
CCOc1cc(C(CS(C)(=O)=O)N2C(=O)c3cccc(NC(C)=O)c3C2=O)ccc1OC (stereo not given),NF-kB SEAP reporter activity,RAW-Dual [2]; [11],1.12
same,NF-kB SEAP reporter activity,RAW-Dual [2]; [12],1.26
N=C(N)NCCCC(N)C(=O)NCC(=O)NC(CC(=O)O)C(=O)O (stereo not given),NF-kB SEAP reporter activity,"RAW-Dual [2]; library stock concentration (final ~1000-fold dilution): 10 mM water, cytotoxicity flag (confluency mask): not cytotoxic, agonist: Imiquimod (TLR7) […]",0.924
same,NF-kB SEAP reporter activity,"RAW-Dual [2]; library stock concentration (final ~1000-fold dilution): 10 mM water, cytotoxicity flag (confluency mask): not cytotoxic, agonist: MPLA (TLR4) […]",1.06
N=C(N)NCCCC(N)C(=O)NCC(=O)NC(CC(=O)O)C(=O)O (stereo not given) (library stock concentration (final ~1000-fold dilution): 10 mM water),NF-kB SEAP reporter activity,RAW-Dual [1]; agonist: LPS (TLR4) 0.1 ug/mL,1.41
same,NF-kB SEAP reporter activity,RAW-Dual [1]; [4],1.14
same,NF-kB SEAP reporter activity,RAW-Dual [1]; [5],1.2
same,NF-kB SEAP reporter activity,RAW-Dual [1]; [6],0.993
